# Screening results deposited in PubChem by National Center for Advancing Translational Sciences (NCATS).
# Only some compounds are listed: those with a hit (about 6.1% of all), similar ones and a draw of the others.
# D1 potentiator: potentiators of human D1 dopamine receptor | HEK293 TREx D1 cells, calcium flux, dopamine EC20 potentiation | 360,000 tested, 0.036% active | potentiation, % at 10 µM | P21728; in the data active = potentiation above about 30%; also: 0% is about no effect
# D1 agonist: agonists of human D1 dopamine receptor. P21728. HEK293 T-REx D1 cells, calcium flux, agonist mode. 360,000 tested, 1% active. AID 504660. activation, % at 2 µM; in the data active = activation above about 30%; also: 0% is about no effect
#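 Tetracycline-induced HEK293 TREx D1 cells, force-coupled to calcium signalling, were dye-loaded with a no-wash calcium kit. Compound was pin-added after a 10 s baseline. Fluorescence was read kinetically at 1 cycle/s for 180 s, with calcium rises flagged as agonism.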
# D1 antagonist: blocks dopamine activation of the human D1 receptor; HEK293 TREx D1 cells, calcium flux, dopamine EC80; active compounds read low; activity change, negative = inhibition, % at 10 µM; 360,000 tested, 3.2% active; AID 504652; in the data active = activity change below about -30%; also: % is scaled to controls: 0 for no effect and ±100 for the full control effect
#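 Inducible Hek293 Trex D1 cells (tetracycline, overnight, 30 C). Calcium dye 30–90 min RT. Antagonist mode: EC80 dopamine added after 180 s compound read.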
# DRD3 agonist: activates the human D3 dopamine receptor; max activation, %; 410,000 tested, 0.58% active; D3R DiscoveRx beta-arrestin cells, luminescence, 90 min; P35462; in the data active = max activation above about 30%; also: 0% is about no effect
# Target sequence (P35462 whole entry, looked up): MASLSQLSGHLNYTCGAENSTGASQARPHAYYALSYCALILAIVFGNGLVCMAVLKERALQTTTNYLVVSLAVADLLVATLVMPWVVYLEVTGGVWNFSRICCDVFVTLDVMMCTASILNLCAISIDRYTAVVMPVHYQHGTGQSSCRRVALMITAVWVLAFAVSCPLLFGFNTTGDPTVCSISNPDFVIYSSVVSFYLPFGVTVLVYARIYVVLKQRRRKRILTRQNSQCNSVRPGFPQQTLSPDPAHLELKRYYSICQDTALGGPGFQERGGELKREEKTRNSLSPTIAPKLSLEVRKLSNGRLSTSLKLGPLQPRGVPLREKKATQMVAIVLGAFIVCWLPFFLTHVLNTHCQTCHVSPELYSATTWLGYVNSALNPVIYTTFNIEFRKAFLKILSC
#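 Cells at 1500/well, incubated overnight, then treated with pinned compounds (dopamine as control) for 90 min at 37 degrees C. DiscoveRx reagent added for 30 - 60 minutes at room temperature; luminescence read.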
# D3 antag: D3 dopamine receptor (human) antagonism. P35462. D3R cells, DiscoveRx beta-arrestin luminescence, antagonist mode; active compounds read low. max response, negative = inhibition, %. 360,000 tested, 2.5% active. AID 652054; in the data active = max response below about -50%; inconclusive = no clear call, values can overlap the other calls; also: % is scaled to controls: 0 for no effect and ±100 for the full control effect
#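 Cells plated overnight at 1500 cells/well, then exposed to library compounds with dopamine controls for 90 minutes at 37 degrees C. DiscoveRx reagent added for 30–60 minutes at room temperature; luminescence read, quantitative HTS format.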
# * marks the source's active call; other numbers are inactive results; ? = inconclusive; nt = no result shown.
SMILES,D1 potentiator,D1 agonist,D1 antagonist,DRD3 agonist,D3 antag
Cc1oc(C(C)(C)C)cc1C(=O)Nc1ccc2c(c1)OCO2,-9,1,-32*,-6,0
Nc1nc(-c2ccco2)c(-c2ccco2)s1,5,3,-6,-12,-58*
COc1cccc(CN2CCN(Cc3cc4ccccc4[nH]3)CC2CCO)c1 (stereo unspecified),-1,72*,-49*,-10,-7
CCCCCc1cc(=O)[nH]c(=S)[nH]1,-5,3,42,4,19
COc1ccccc1CNCCS(=O)(=O)NCc1ccccc1OC,nt,nt,nt,-16,?
CCN(CC)c1ccc(C2=NNC(=O)CC2C)cc1[N+](=O)[O-] (stereo unspecified),-9,3,-44*,-12,-9
O=C(CN1C(=O)c2cccnc2Oc2ccc(Cl)cc21)N1CCOCC1,2,1,3,-2,-8
O=C(Nc1ccncc1NC(=O)c1cccc([N+](=O)[O-])c1)c1cccc([N+](=O)[O-])c1,-2,0,-8,6,21
Cc1cc(NC(=O)CSc2nnc(NC(=O)C3CC(=O)N(c4ccccc4)C3)s2)no1 (stereo unspecified),-8,3,-46*,3,-2
O=C(NCc1ccc(F)cc1)c1cccc2c1C(=O)c1ccc(N3CCC(Cc4ccccc4)CC3)cc1S2(=O)=O,nt,nt,nt,43*,0
OC(COc1ccccc1)CN1CCN(c2ccccc2)CC1 (stereo unspecified),nt,nt,nt,-4,-71*
COc1ccc(CCNC(=O)C2CCN(c3nc4ccccc4nc3C(F)(F)F)CC2)cc1OC,-6,1,-15,9,nt
CCCN1CN(Cc2ccccc2)CNC1=S,-7,4,2,2,5
N#Cc1ccccc1Cn1c(=O)n(CCCCC(=O)NCc2ccc3c(c2)OCO3)c(=O)c2ccccc21,2,0,-23,4,nt
CCn1cc(C(=O)NCCN(CC(C)C)CC(C)C)c(=O)c2cc(S(=O)(=O)N(C)C3CCCCC3)ccc21,0,0,-29,0,nt
CCN1CCN(S(=O)(=O)c2ccc(Cl)c(C(=O)Nc3cc(Cl)ccc3N3CCOCC3)c2)CC1,-8,5,-40*,0,-15
CC(=O)N1N=C(c2ccccc2)CC1c1cccc([N+](=O)[O-])c1 (stereo unspecified),12,1,-16,-9,?
Cc1ccc(NC(=S)NCc2ccc(F)cc2)c(C)c1,-1,4,-11,5,-4
CCOc1ccc(CCNC(=O)C2CCC(CNS(=O)(=O)c3ccc(Cl)cc3)CC2)cc1OCC (stereo unspecified),-4,2,-1,4,nt
CN(C)CCCNCCCNC(=O)/C=N/O,-8,1,-38*,8,19
Cc1nn(C)c2c1c(C(F)(F)F)cc(=O)n2CC(=O)NCc1ccccc1Cl,-6,-1,22,8,nt
CC1Cc2ccccc2N1Cc1cc(=O)c(OCC(=O)Nc2ccccc2)co1 (stereo unspecified),-4,3,-33*,3,-9
C=Cc1ccc(CN2C(=O)N(c3cccc(Cl)c3)S(=O)(=O)c3ccccc32)cc1,-4,3,-92*,10,nt
Cc1cccc(NC(=S)NC(=O)CCc2ccccc2)c1C,5,12,20,-2,-14
C=C(C)c1cccc(C(C)(C)NC(=O)N2CCN(C)CC2)c1,-3,1,1,2,-18
SMILES,D1 potentiator,D1 agonist,D1 antagonist,DRD3 agonist,D3 antag
Cc1nccn1CC1CCc2c(c3ccccc3n2C)C1=O (stereo unspecified),-7,0,-1,4,8
CC(C)Nc1nc(NC(C)(C)C)nc(Oc2ccc(=O)n(C)n2)n1,0,47*,14,-4,3
Cc1ccc(NC(=O)Cn2nnc(C(=O)Nc3ccc(C)c(C)c3)c2N)cc1,-6,5,-16,-7,-66*
Cc1[nH]c2ccccc2c1SCC(=O)N1CCN(c2ccccc2)CC1,-7,-1,-43*,-6,-22
Cc1cc(C)c(/C=C/c2onc(C)c2S(=O)(=O)N2CCC(C(=O)N3CCN(c4ccccc4)CC3)CC2)c(C)c1,0,-1,-4,3,nt
COc1ccc(-c2nc(NC(C)=O)sc2-c2ccccc2)cc1,-14,3,-32*,-2,-10
COc1ccc(NCc2nc3ccccc3n2CCOc2ccc(C)cc2)cc1,-1,-1,0,5,-52*
Cc1ccc(C(CNC(=O)C(=O)Nc2ccc3c(c2)OCCO3)N2CCN(C)CC2)cc1 (stereo unspecified),-6,1,18,-13,0
COc1ccc(NC(=O)CSc2nnnn2-c2ccccc2OC)c(OC)c1,-5,7,-68*,0,1
Cc1cccc2c(N)c3c(nc12)CCCC3 (tested in a mixture with another compound),7,3,-2,-9,6
CN1CCN(c2ccccc2NC(=O)Cn2ncc3c([nH]c4ccccc43)c2=O)CC1,4,0,21,-17,-13
COc1ccc(-c2nnn(CC(=O)N(CCCN3CCOCC3)C(C(=O)NC3CCCC3)c3ccco3)n2)cc1 (stereo unspecified),1,4,-32*,-16,3
CCc1cccc(C)c1NC(=O)c1cc(S(=O)(=O)N2CCCCCC2)cn1C,-2,0,-9,-2,nt
Cc1ccccc1-c1nc(CS(=O)(=O)CC(=O)NCc2cccc(Cl)c2)c(C)o1,2,3,0,-16,nt
Cc1cccc(NC(=S)NCCC(C)C)c1,-5,227*,0,-5,-18
Cc1ccc(C)c(NC(=O)c2nnn(Cc3ccc(F)cc3Cl)c2N)c1,-3,79*,-32*,-8,nt
COc1ccc(C[C@@H]2CN3C(=NC[C@@H]3C)N2CCNC(=O)c2ccc(C)c(Br)c2)cc1,4,-2,3,-58,-52*
Clc1cccc(CNCCCSc2ncccn2)c1Cl,-4,14,-19,-18,-70*
CN1CCN(c2ccc(CNS(=O)(=O)c3ccccc3)cc2)CC1,-2,4,-35*,-25,-20
Cc1ccc(NC(=O)Cn2c(C)cc(C)c(C#N)c2=O)cc1,0,1,6,-8,nt
C=CCn1c(CNC(=O)c2cccs2)nnc1SCc1ccc(Cl)cc1Cl,-2,60*,3,-6,3
O=C(NCCCN1CCN(Cc2ccccc2)CC1)C1CCN(S(=O)(=O)N2CCC3(CC2)OCCO3)CC1,-2,-3,17,-3,0
Cc1ccc(S(=O)(=O)c2nc(-c3ccccc3F)oc2N2CCCCC2)cc1,-4,4,-2,-9,nt
